Measured values from PubChem BioAssay (NCATS).
Inconclusive results are not listed. The source made the active and inactive calls. Calls come from the whole dose curve; as a rule, active = well fitted activation curve with a large enough effect; inconclusive = small, poorly fitted or top-dose-only effect; inactive = no such curve, though single readings can be large or run the other way.

Each molecule was assayed against Rap guanine nucleotide exchange factor 3 (Homo sapiens) (UniProt O95398) (assay: Confirmatory qHTS for agonist of cAMP-regulated guanine nucleotide exchange factor 3 (EPAC1) (AID 1645881;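 note: EPAC1 catalysed release of BODIPY-GDP from Rap1B seen as fluorescence loss; 100% = effect of cAMP agonist control; nearly all actives have a fitted effect of over 75% in size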)). Settings: EPAC1 Rap1B BODIPY-GDP exchange fluorescence; series mostly up to 154 µM; activation: at the top concentration.
Rap guanine nucleotide exchange factor 3 (Homo sapiens), sequence (O95398 whole entry, looked up): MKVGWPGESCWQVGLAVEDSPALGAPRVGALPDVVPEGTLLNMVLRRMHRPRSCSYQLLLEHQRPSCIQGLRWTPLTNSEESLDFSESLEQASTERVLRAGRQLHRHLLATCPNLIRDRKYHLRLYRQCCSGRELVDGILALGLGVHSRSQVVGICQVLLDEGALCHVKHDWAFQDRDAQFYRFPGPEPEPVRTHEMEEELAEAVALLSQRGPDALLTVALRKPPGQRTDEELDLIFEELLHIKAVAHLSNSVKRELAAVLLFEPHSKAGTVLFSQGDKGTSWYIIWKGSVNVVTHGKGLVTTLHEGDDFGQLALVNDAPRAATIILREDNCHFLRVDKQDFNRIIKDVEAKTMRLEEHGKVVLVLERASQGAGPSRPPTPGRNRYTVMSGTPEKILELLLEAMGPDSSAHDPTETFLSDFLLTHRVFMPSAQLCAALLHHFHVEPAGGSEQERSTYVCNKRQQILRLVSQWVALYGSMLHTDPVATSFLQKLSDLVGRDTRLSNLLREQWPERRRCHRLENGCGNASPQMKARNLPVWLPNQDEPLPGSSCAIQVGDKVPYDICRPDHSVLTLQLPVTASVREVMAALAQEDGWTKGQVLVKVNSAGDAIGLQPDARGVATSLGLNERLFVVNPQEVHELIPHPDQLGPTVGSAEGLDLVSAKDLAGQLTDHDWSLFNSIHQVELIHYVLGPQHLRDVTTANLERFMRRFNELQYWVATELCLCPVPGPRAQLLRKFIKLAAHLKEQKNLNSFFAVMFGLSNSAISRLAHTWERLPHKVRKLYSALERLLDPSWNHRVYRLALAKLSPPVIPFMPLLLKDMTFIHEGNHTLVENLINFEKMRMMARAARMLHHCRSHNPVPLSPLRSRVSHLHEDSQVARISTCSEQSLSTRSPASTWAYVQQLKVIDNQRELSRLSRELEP

activation, inactive:
N#CCCN(CCC#N)S(=O)(=O)c1ccc(C(=O)Nc2nnc(C3=COCCO3)o2)cc1 -3.94%
C=CS(=O)(=O)N(Cc1ccccc1Br)[C@H](CO)CC(C)C 3.33%
CC(C)Cc1ccc(CN2CCCC(NC(=O)c3cnc4ccccn4c3=O)C2)cc1 (stereo not given) -3.81%
Cc1ccc(C(C)C)c(OCC(=O)NCC2(N3CCOCC3)CCCCC2)c1 13.4%
O=C(/C=C/c1ccco1)Nc1cccc2cccnc12 22.1%
CC(C)(C)Cc1c(-c2ccccc2)nc2ccc(Cl)cn12 9.57%
COc1cn(-c2ccccc2)nc1C(=O)Nc1ccc(C)cc1Cl 7.07%
Cn1cccc1C(=O)NC(=O)COC(=O)c1ccc(S(C)(=O)=O)c([N+](=O)[O-])c1 -5.89%
CN(C)C(CNC(=O)c1cc(-c2ccco2)nc2ccccc12)c1ccccc1 (stereo not given) 8.11%
CCc1ccc(C(c2ccccc2)c2c(C)[nH]c3ccccc23)s1 (stereo not given) 11.9%
CCOC(=O)C1=CCN(S(=O)(=O)c2ccccc2Cl)C1c1ccc(Cl)c(Cl)c1 (stereo not given) 10.3%
Oc1cccc(C=Nc2cccc3ccccc23)c1O -3.66%
Cc1csc(NC(=O)CSc2sc3c(O)cc(=O)[nH]c3c2C#N)n1 8.08%
COc1ccccc1N1CSC2=C(C#N)C(c3ccc(SC)cc3)CC(=O)N2C1 (stereo not given) 17.4%
CCN(C(=O)Cn1c(C(=O)OC)cc2sccc21)c1cccc(C)c1 12.5%
CCc1ccc2c(c1)NC(=O)C2(C)Cc1ccc(F)cc1 (stereo not given) 15.1%
Cc1cccc(N2CCN(C(=O)c3[nH]c(C(F)(F)F)nc3-c3ccccc3)CC2)c1C 14.1%
Cc1ccc(Cn2ccnc2SCC(=O)Nc2ccc3c(c2)OCO3)cc1 -1.98%
Clc1ccc(C(c2ccccc2)c2c[nH]c3ccccc23)s1 (stereo not given) 24.5%
O=S(=O)(Nc1cc(Sc2ncn[nH]2)c(O)c2ccccc12)c1ccccc1 22.7%
COc1cc(OC)c(NC(=O)CN(C)S(=O)(=O)c2ccc(-c3ccc(=O)[nH]n3)s2)cc1Cl 15.4%
CC(C)Nc1nc(NC(C)C)nc(OCCOC(=O)c2ccccc2)n1 15.2%
O=S(=O)(Nc1ccc(Cl)cc1NS(=O)(=O)c1ccccc1)c1ccccc1 7.19%
O=C(O)c1ccc(/C=N/NC(=O)c2cc(-c3ccc4c5c(cccc35)CC4)n[nH]2)cc1 19.2%
CCC(=O)N(CCC1(c2ccccc2OC)CCOC(C(C)C)C1)Cc1ccco1 (stereo not given) 4.94%
CC[C@@H]1CC=C[C@H]2[C@H]1C(=O)N(Cc1ccccc1)[C@H]2c1ccc(OC)c(Cl)c1 14.7%
O=c1c([N+](=O)[O-])cn(Cc2ccccc2)c(=O)n1Cc1ccccc1 4.85%
O=C1NC(=O)C(=Cc2ccccc2[N+](=O)[O-])S1 20.2%
Cc1cc(C)c(S(=O)(=O)c2ccccc2)c(OC(=O)c2c(F)cccc2F)n1 4.1%
CC(C)C(CCNC(=O)CC(Cc1ccccc1)c1ccco1)c1ccco1 (stereo not given) -4.51%
COc1ccccc1-c1oc2ccccc2c1C#CC(C)(C)O 17.2%
CCOc1cccc(CNc2ccc(O)cc2)c1OCc1ccc(Cl)cc1 3.47%
COc1ccccc1[C@]1(C)ON(c2ccccc2C(F)(F)F)C1=O 15.3%
CCCC(=O)OC1CC(C)N(C(=O)c2ccccc2)c2ccc(C)cc21 (stereo not given) 10.7%
Cc1cccc([C@H]2[C@@H]3C=CCC[C@@H]3C(=O)N2Cc2ccccc2)c1 13.6%
CCOc1cc(CNCCSc2nnnn2C)ccc1OCc1ccc(Cl)cc1Cl 22.1%
Cn1c(=O)c2c(-c3ccccc3Br)n(Cc3ccccc3)cc2n(C)c1=O -6.08%
CCn1c(SCC(=O)N/N=C/C=C\c2ccco2)nc2ccccc21 6.91%
C/C=C/COC(=O)c1[nH]c2c(c1C)C(=O)CC(c1ccco1)C2 (stereo not given) -1.88%
Cc1ccc(O)c(-c2n[nH]c3c2C(c2ccc(F)cc2)N(Cc2ccco2)C3=O)c1 (stereo not given) 9.16%

What follows are molecules tested against Rap guanine nucleotide exchange factor 4 (Homo sapiens) (UniProt Q8WZA2) (assay: Confirmatory qHTS for agonist of cAMP-regulated guanine nucleotide exchange factor 4 (EPAC2) (AID 1645884;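 note: nucleotide exchange releases bodipy-GDP from Rap1 and this lowers its fluorescence; % is set by controls: 0 for no effect and ±100 for the full control effect; nearly all actives have a fitted effect of over 65% in size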)). Settings: EPAC2 GEF activity, Rap1B-BODIPY-GDP fluorescence; series mostly up to 154 µM; activation: at the top concentration.
Rap guanine nucleotide exchange factor 4 (Homo sapiens), sequence (Q8WZA2 whole entry, looked up): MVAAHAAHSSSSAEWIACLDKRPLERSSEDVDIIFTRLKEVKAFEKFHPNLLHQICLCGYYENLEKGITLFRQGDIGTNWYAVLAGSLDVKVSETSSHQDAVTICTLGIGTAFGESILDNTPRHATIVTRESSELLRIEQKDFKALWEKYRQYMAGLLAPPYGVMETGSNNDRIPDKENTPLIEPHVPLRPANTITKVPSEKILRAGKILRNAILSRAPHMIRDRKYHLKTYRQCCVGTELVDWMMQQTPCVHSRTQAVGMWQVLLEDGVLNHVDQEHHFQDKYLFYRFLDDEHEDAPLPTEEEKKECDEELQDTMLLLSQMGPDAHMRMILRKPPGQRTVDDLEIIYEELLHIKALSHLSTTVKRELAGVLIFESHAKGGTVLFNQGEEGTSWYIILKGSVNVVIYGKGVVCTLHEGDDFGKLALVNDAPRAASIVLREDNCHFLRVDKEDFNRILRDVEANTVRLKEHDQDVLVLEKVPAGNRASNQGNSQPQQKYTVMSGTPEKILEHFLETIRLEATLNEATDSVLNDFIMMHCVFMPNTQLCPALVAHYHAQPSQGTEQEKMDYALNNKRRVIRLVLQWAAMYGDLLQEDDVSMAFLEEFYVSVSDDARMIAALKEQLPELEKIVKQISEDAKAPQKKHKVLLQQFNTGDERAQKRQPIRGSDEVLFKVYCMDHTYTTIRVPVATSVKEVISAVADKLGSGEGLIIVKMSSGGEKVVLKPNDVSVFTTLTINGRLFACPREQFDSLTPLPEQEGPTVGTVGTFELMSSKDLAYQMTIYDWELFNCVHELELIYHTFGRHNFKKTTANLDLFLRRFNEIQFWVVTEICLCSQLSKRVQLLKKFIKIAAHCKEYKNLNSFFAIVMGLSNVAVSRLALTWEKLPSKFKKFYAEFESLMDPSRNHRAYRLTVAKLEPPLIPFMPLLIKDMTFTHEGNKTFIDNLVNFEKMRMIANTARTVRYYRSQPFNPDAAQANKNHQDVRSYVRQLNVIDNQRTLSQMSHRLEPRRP

activation, inactive:
N#CCCN(CCC#N)S(=O)(=O)c1ccc(C(=O)Nc2nnc(C3=COCCO3)o2)cc1 0.784%
C=CS(=O)(=O)N(Cc1ccccc1Br)[C@H](CO)CC(C)C 1.88% [at 17.1 µM, percent relative to cAMP agonist control]
CC(C)Cc1ccc(CN2CCCC(NC(=O)c3cnc4ccccn4c3=O)C2)cc1 (stereo not given) 12.4% [at 17.1 µM, percent relative to cAMP agonist control]
Cc1ccc(C(C)C)c(OCC(=O)NCC2(N3CCOCC3)CCCCC2)c1 -15.2% [at 83.8 µM, percent relative to cAMP agonist control]
O=C(/C=C/c1ccco1)Nc1cccc2cccnc12 3.39% [at 17.1 µM, percent relative to cAMP agonist control]
CC(C)(C)Cc1c(-c2ccccc2)nc2ccc(Cl)cn12 9.48% [at 17.1 µM, percent relative to cAMP agonist control]
COc1cn(-c2ccccc2)nc1C(=O)Nc1ccc(C)cc1Cl 2.13%
Cn1cccc1C(=O)NC(=O)COC(=O)c1ccc(S(C)(=O)=O)c([N+](=O)[O-])c1 -3.13% [at 17.1 µM, percent relative to cAMP agonist control]
CN(C)C(CNC(=O)c1cc(-c2ccco2)nc2ccccc12)c1ccccc1 (stereo not given) 5.95% [at 17.1 µM, percent relative to cAMP agonist control]
CCc1ccc(C(c2ccccc2)c2c(C)[nH]c3ccccc23)s1 (stereo not given) 2.23% [at 83.8 µM, percent relative to cAMP agonist control]
CCOC(=O)C1=CCN(S(=O)(=O)c2ccccc2Cl)C1c1ccc(Cl)c(Cl)c1 (stereo not given) 4.1% [at 17.1 µM, percent relative to cAMP agonist control]
Oc1cccc(C=Nc2cccc3ccccc23)c1O -16.4%
Cc1csc(NC(=O)CSc2sc3c(O)cc(=O)[nH]c3c2C#N)n1 0%
COc1ccccc1N1CSC2=C(C#N)C(c3ccc(SC)cc3)CC(=O)N2C1 (stereo not given) 7.57% [at 17.1 µM, percent relative to cAMP agonist control]
CCN(C(=O)Cn1c(C(=O)OC)cc2sccc21)c1cccc(C)c1 -24.2% [at 83.8 µM, percent relative to cAMP agonist control]
CCc1ccc2c(c1)NC(=O)C2(C)Cc1ccc(F)cc1 (stereo not given) 12.7% [at 17.1 µM, percent relative to cAMP agonist control]
Cc1cccc(N2CCN(C(=O)c3[nH]c(C(F)(F)F)nc3-c3ccccc3)CC2)c1C 0%
Cc1ccc(Cn2ccnc2SCC(=O)Nc2ccc3c(c2)OCO3)cc1 -32.2% [at 83.8 µM, percent relative to cAMP agonist control]
Clc1ccc(C(c2ccccc2)c2c[nH]c3ccccc23)s1 (stereo not given) 0% [at 83.8 µM, percent relative to cAMP agonist control]
O=S(=O)(Nc1cc(Sc2ncn[nH]2)c(O)c2ccccc12)c1ccccc1 4.4% [at 17.1 µM, percent relative to cAMP agonist control]
COc1cc(OC)c(NC(=O)CN(C)S(=O)(=O)c2ccc(-c3ccc(=O)[nH]n3)s2)cc1Cl 2.69%
CC(C)Nc1nc(NC(C)C)nc(OCCOC(=O)c2ccccc2)n1 6.48%
O=S(=O)(Nc1ccc(Cl)cc1NS(=O)(=O)c1ccccc1)c1ccccc1 1.88% [at 17.1 µM, percent relative to cAMP agonist control]
O=C(O)c1ccc(/C=N/NC(=O)c2cc(-c3ccc4c5c(cccc35)CC4)n[nH]2)cc1 0%
CCC(=O)N(CCC1(c2ccccc2OC)CCOC(C(C)C)C1)Cc1ccco1 (stereo not given) -0.808% [at 17.1 µM, percent relative to cAMP agonist control]
CC[C@@H]1CC=C[C@H]2[C@H]1C(=O)N(Cc1ccccc1)[C@H]2c1ccc(OC)c(Cl)c1 0%
O=c1c([N+](=O)[O-])cn(Cc2ccccc2)c(=O)n1Cc1ccccc1 6.36% [at 17.1 µM, percent relative to cAMP agonist control]
O=C1NC(=O)C(=Cc2ccccc2[N+](=O)[O-])S1 5.36% [at 17.1 µM, percent relative to cAMP agonist control]
Cc1cc(C)c(S(=O)(=O)c2ccccc2)c(OC(=O)c2c(F)cccc2F)n1 -4.73% [at 17.1 µM, percent relative to cAMP agonist control]
CC(C)C(CCNC(=O)CC(Cc1ccccc1)c1ccco1)c1ccco1 (stereo not given) 3.03% [at 17.1 µM, percent relative to cAMP agonist control]
COc1ccccc1-c1oc2ccccc2c1C#CC(C)(C)O 2.76%
CCOc1cccc(CNc2ccc(O)cc2)c1OCc1ccc(Cl)cc1 0%
COc1ccccc1[C@]1(C)ON(c2ccccc2C(F)(F)F)C1=O 7.85%
CCCC(=O)OC1CC(C)N(C(=O)c2ccccc2)c2ccc(C)cc21 (stereo not given) -2.84% [at 17.1 µM, percent relative to cAMP agonist control]
Cc1cccc([C@H]2[C@@H]3C=CCC[C@@H]3C(=O)N2Cc2ccccc2)c1 6.72%
CCOc1cc(CNCCSc2nnnn2C)ccc1OCc1ccc(Cl)cc1Cl 11.2% [at 83.8 µM, percent relative to cAMP agonist control]
Cn1c(=O)c2c(-c3ccccc3Br)n(Cc3ccccc3)cc2n(C)c1=O -29.8% [at 83.8 µM, percent relative to cAMP agonist control]
CCn1c(SCC(=O)N/N=C/C=C\c2ccco2)nc2ccccc21 1.27%
C/C=C/COC(=O)c1[nH]c2c(c1C)C(=O)CC(c1ccco1)C2 (stereo not given) -4.07%
Cc1ccc(O)c(-c2n[nH]c3c2C(c2ccc(F)cc2)N(Cc2ccco2)C3=O)c1 (stereo not given) -16.1% [at 83.8 µM, percent relative to cAMP agonist control]
